In ChEMBL document CHEMBL2218924, “A broad activity screen in support of a chemogenomic map for kinase signalling research and drug discovery” (Biochem J, 2013):

What follows are compounds tested against T1, Protein kinase C zeta type (Homo sapiens) (UniProt Q05513). Settings: at 1 µM; call rule not given here.
T1 sequence (whole entry): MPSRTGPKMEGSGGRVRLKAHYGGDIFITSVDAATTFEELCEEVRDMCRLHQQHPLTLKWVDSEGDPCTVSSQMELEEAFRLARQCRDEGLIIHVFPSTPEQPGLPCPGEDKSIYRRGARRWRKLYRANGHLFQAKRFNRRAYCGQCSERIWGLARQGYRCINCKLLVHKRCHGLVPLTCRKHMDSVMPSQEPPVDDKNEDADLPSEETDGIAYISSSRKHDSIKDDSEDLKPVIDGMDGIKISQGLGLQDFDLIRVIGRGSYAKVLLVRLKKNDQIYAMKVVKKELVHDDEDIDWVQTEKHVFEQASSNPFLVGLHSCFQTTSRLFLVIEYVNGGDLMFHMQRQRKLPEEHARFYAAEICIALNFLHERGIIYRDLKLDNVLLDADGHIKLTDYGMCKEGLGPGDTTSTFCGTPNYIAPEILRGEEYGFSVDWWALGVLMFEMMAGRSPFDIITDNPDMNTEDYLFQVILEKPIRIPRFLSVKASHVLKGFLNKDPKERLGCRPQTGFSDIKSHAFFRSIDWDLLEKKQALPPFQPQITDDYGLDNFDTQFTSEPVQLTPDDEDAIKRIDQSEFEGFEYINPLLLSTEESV

Compound | residual activity
CCN(CC)CCCCN1c2ccccc2Oc2ccc(Cl)cc21 | 114% (inactive)
O=[N+]([O-])c1ccc(-c2nc(-c3ccc(F)cc3)c(-c3ccncc3)[nH]2)cc1 | 113% (inactive)
Cc1ccc(S(=O)(=O)/C=C/C#N)cc1 | 102% (inactive)
COc1cc2ncnc(Nc3ccc(NC(=O)c4ccccc4)cc3)c2cc1OC | 110% (inactive)
Cn1nc2c3c(cccc31)C(=O)c1ccccc1-2 | 102% (inactive)
Cc1nc2cc3nc(-c4cccs4)cnc3cc2n1C | 99% (inactive)
COc1cc2ncnc(N3CCN(C(=O)Nc4ccc(Oc5ccccc5)cc4)CC3)c2cc1OC | 113% (inactive)
CC(C)n1cnc2/c(=N/c3cccc(Cl)c3)nc(NCCO)[nH]c21 | 100% (inactive)
Cc1cc(Nc2nc(-c3ccccc3)nc3ccccc23)n[nH]1 | 110% (inactive)
Cc1cncc2cccc(S(=O)(=O)N3CCCN(C(=O)CN)C[C@H]3C)c12 | 88% (inactive)
N#Cc1cnc2cnc(NCc3cccnc3)cc2c1Nc1ccc(F)c(Cl)c1 | 103% (inactive)
COc1ccc(S(=O)(=O)N(CCO)c2ccccc2CN(C)C/C=C/c2ccc(Cl)cc2)cc1 | 111% (inactive)
c1ccc2c(-c3ccncc3)c[nH]c2c1 | 94% (inactive)
c1ccc(-c2n[nH]cc2-c2ccnc3ccccc23)nc1 | 108% (inactive)
O=C(Nc1cccc(Nc2nccc(Nc3cccc(C(F)(F)F)c3)n2)c1)C1CC1 | 98% (inactive)
O=C1Nc2cc(Br)ccc2/C1=C1/Nc2ccccc2/C1=N\O | 103% (inactive)

Compound | residual activity
COc1ccc(OC)c2c(=S)c3ccccc3[nH]c12 | 104% (inactive)
O=C1NC(=O)c2c1c1c3ccccc3[nH]c1c1[nH]c3cc(Br)ccc3c21 | 98% (inactive)
O=C(Nc1cccc(Nc2cc(Nc3cccc(C(F)(F)F)c3)ncn2)c1)C1CC1 | 101% (inactive)
N#CCCc1ccc2c(c1)-c1[nH]c3ccc([N+](=O)[O-])cc3c1CC(=O)N2 | 69% (inactive)
O=C1Nc2ccc(Br)cc2/C1=C\c1cc2c([nH]1)CCCC2 | 103% (inactive)
Nc1nc(Nc2ccc(S(N)(=O)=O)cc2)nn1C(=S)Nc1c(F)cccc1F | 75% (inactive)
Cc1cc2ncc(-c3ccccc3)nc2cc1C | 106% (inactive)
CO[C@@H]1[C@H](N(C)C(=O)c2ccccc2)C[C@H]2O[C@]1(C)n1c3ccccc3c3c4c(c5c6ccccc6n2c5c31)C(=O)NC4 | 101% (inactive)
CC(=O)c1ccc(N2CCOCC2)cc1O | 107% (inactive)
COc1ccc(C(=O)Nc2sc3c(c2C(N)=O)CCCC3)cc1OC | 96% (inactive)
CO[C@H]1[C@@H](OC)C[C@H](C)[C@@H](OC)C2=CC(=O)C=C(NC(=O)/C(C)=C/C=C/[C@H](OC)[C@@H](OC(N)=O)/C(C)=C/[C@@H]1C)C2=O | 104% (inactive)
O=C1NC(=O)c2cc(Nc3ccc(F)cc3)c(Nc3ccc(F)cc3)cc21 | 101% (inactive)
Oc1n[nH]c2nnc(-c3c(-c4ccccc4)nn4ccccc34)cc12 | 107% (inactive)
O=Nc1c(-c2c(O)[nH]c3ccccc23)[nH]c2ccccc12 | 101% (inactive)
c1ccc(-c2n[nH]c3c2oc2ccccc23)cc1 | 99% (inactive)

Each compound was assayed against T2, Mitogen-activated protein kinase kinase kinase 5 (Homo sapiens) (UniProt Q99683). Settings: at 10 µM.
T2 sequence (whole entry): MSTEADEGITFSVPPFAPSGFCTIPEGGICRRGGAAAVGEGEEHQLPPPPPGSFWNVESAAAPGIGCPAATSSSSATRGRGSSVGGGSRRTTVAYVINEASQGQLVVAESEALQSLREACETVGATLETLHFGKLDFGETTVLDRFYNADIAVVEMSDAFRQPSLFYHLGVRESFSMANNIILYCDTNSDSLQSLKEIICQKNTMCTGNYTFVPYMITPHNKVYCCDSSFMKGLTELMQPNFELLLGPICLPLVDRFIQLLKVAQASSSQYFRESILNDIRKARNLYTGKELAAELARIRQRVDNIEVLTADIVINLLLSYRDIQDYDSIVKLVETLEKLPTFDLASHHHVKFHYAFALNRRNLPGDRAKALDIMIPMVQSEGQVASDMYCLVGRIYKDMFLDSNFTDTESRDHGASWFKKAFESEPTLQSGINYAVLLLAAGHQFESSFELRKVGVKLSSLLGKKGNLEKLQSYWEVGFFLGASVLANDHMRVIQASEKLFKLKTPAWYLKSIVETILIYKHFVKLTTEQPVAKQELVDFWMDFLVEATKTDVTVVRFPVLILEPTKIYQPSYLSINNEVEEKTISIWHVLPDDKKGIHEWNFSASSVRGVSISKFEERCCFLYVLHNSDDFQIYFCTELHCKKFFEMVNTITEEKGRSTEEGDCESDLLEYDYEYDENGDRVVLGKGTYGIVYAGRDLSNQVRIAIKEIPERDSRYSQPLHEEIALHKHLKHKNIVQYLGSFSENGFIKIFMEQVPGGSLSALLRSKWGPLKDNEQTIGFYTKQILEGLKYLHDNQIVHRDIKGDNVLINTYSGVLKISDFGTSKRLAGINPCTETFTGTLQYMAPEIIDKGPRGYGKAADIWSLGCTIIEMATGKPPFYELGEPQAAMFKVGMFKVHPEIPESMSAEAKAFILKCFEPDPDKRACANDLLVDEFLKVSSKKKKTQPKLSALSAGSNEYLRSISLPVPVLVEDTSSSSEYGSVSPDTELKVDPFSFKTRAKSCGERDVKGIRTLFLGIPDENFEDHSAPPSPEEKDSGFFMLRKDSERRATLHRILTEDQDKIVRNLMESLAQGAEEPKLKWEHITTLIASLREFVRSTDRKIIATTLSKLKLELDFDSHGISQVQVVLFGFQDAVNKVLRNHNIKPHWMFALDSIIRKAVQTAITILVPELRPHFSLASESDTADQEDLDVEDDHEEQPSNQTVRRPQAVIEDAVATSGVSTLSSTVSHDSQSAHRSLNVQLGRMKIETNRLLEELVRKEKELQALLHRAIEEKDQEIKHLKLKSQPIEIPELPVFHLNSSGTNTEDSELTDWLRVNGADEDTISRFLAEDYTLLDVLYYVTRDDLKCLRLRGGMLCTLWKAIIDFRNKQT

Compound | residual activity [%]
CCN(CC)CCCCN1c2ccccc2Oc2ccc(Cl)cc21 | 114
O=[N+]([O-])c1ccc(-c2nc(-c3ccc(F)cc3)c(-c3ccncc3)[nH]2)cc1 | 100
Cc1ccc(S(=O)(=O)/C=C/C#N)cc1 | 115
COc1cc2ncnc(Nc3ccc(NC(=O)c4ccccc4)cc3)c2cc1OC | 100
Cn1nc2c3c(cccc31)C(=O)c1ccccc1-2 | 29
Cc1nc2cc3nc(-c4cccs4)cnc3cc2n1C | 112
COc1cc2ncnc(N3CCN(C(=O)Nc4ccc(Oc5ccccc5)cc4)CC3)c2cc1OC | 67
CC(C)n1cnc2/c(=N/c3cccc(Cl)c3)nc(NCCO)[nH]c21 | 86
Cc1cc(Nc2nc(-c3ccccc3)nc3ccccc23)n[nH]1 | 100
Cc1cncc2cccc(S(=O)(=O)N3CCCN(C(=O)CN)C[C@H]3C)c12 | 87
Cc1cccc(-c2[nH]c(C(C)(C)C)nc2-c2ccc3c(c2)OCO3)n1 | 88
N#Cc1cnc2cnc(NCc3cccnc3)cc2c1Nc1ccc(F)c(Cl)c1 | 65
COc1ccc(S(=O)(=O)N(CCO)c2ccccc2CN(C)C/C=C/c2ccc(Cl)cc2)cc1 | 90
c1ccc2c(-c3ccncc3)c[nH]c2c1 | 77
c1ccc(-c2n[nH]cc2-c2ccnc3ccccc23)nc1 | 105
O=C(Nc1cccc(Nc2nccc(Nc3cccc(C(F)(F)F)c3)n2)c1)C1CC1 | 90
O=C1Nc2cc(Br)ccc2/C1=C1/Nc2ccccc2/C1=N\O | 86

Compound | residual activity [%]
COc1ccc(OC)c2c(=S)c3ccccc3[nH]c12 | 97
COc1cc2ncc(-c3ccccc3)nc2cc1OC | 77
O=C1NC(=O)c2c1c1c3ccccc3[nH]c1c1[nH]c3cc(Br)ccc3c21 | 86
O=C(Nc1cccc(Nc2cc(Nc3cccc(C(F)(F)F)c3)ncn2)c1)C1CC1 | 104
O=C1Nc2ccc(Br)cc2/C1=C\c1cc2c([nH]1)CCCC2 | 81
Nc1nc(Nc2ccc(S(N)(=O)=O)cc2)nn1C(=S)Nc1c(F)cccc1F | -1
Nc1cccc(-c2cc3c(Oc4cccc(O)c4)ncnc3[nH]2)c1 | 95
Cc1cc2ncc(-c3ccccc3)nc2cc1C | 83
CO[C@@H]1[C@H](N(C)C(=O)c2ccccc2)C[C@H]2O[C@]1(C)n1c3ccccc3c3c4c(c5c6ccccc6n2c5c31)C(=O)NC4 | 75
CC(=O)c1ccc(N2CCOCC2)cc1O | 95
COc1ccc(C(=O)Nc2sc3c(c2C(N)=O)CCCC3)cc1OC | 109
CO[C@H]1[C@@H](OC)C[C@H](C)[C@@H](OC)C2=CC(=O)C=C(NC(=O)/C(C)=C/C=C/[C@H](OC)[C@@H](OC(N)=O)/C(C)=C/[C@@H]1C)C2=O | 99
O=C1NC(=O)c2cc(Nc3ccc(F)cc3)c(Nc3ccc(F)cc3)cc21 | 92
Oc1n[nH]c2nnc(-c3c(-c4ccccc4)nn4ccccc34)cc12 | 105
O=Nc1c(-c2c(O)[nH]c3ccccc23)[nH]c2ccccc12 | 7
N#CC(C#N)=C(N)/C(C#N)=C/c1ccc(O)cc1 | 93
c1ccc(-c2n[nH]c3c2oc2ccccc23)cc1 | 90
